# Values joined by “and” are separate entries in the source; they are usually repeats but may differ in a detail not shown here. Identical values can stand only once. Active and inactive are the calls of the source.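 Rule for the calls, unless noted: active = compounds whose cell count with miR-34 switched on is under 0.7 times the count with it off; inactive = the rest.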
# Columns and labels:
# [1] = viability loss with induced miR-34 in A549 – imaging, A549 dox-inducible miR-34, nuclei and caspase counts, primary screen (AID 1347080); settings: A549 miR-34 inducible, Hoechst nuclei count, 48 h
# [2] = blockers of cellular phospholipid synthesis – cell-based, LOPAC library, screen 4, primary screen (AID 1347384; call rule not given here); settings: animal cells, phospholipid biosynthesis inhibition screen; at 10 µM
# [3] = chitosan synthesis blockers in C. neoformans – flow cytometry, Cibacron Brilliant Red staining (AID 1347148; call rule not given here;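 note: compound exposure lasted three days at 37 degrees C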); settings: Cryptococcus neoformans chitosan, stronger effect = lower value; at 10 µM unless noted
# [4] = MELAS cybrid and Rieske KO viability enhancers – cell-based, MELAS cybrids, Rieske KO mouse fibroblasts, CellTiter-Glo, primary screen (AID 1508586;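 active = mean z-score across replicates of 1.96 or higher in either the MELAS or the Rieske mutant cell line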;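 note: z relative to plate mean and SD of compound and empty wells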); settings: low glucose
# [5] = compounds altering HSF1 focus formation in cells – imaging, Selleck Cancer Library (AID 1347162; in the data active = plate-normalised HSF1 focus index below about 0.46); settings: human cells, HSF1 nuclear foci imaging, at 10 µM; SSMD: measured here: HSF1 foci SSMD mean; cell count: measured here: cell number; plate-normalised HSF1 focus index: stronger effect = lower value
# [6] = stronger effect = lower value, cell number ratio, induced over uninduced
# [7] = measured here: relative caspase fold change +Dox/-Dox
# [8] = measured here: total cells with miR-34 induction, stronger effect = lower value
# [9] = measured here: total cells without miR-34 induction
# [10] = MELAS cybrid survival, CellTiter-Glo 48 h, stronger effect = higher value
# [11] = Rieske KO mouse fibroblast survival, CellTiter-Glo 72 h
SMILES,"fold change [1, 6]","fold change [1, 7]","cell count [1, 8]","cell count [1, 9]",outcome [2],fold fluorescence [3],"z-score [4, 10]","z-score [4, 11]",SSMD [5],cell count [5],plate-normalised HSF1 focus index [5]
NS(=O)(=O)c1cc2c(cc1Cl)NC(C1CC3C=CC1C3)NS2(=O)=O (configuration not stated),0.998 (inactive) and 0.957 (inactive) and 0.847 (inactive),1.34 and 0.752 and 2.93,9070 and 9210 and 11400,9090 and 9620 and 13400,inactive,,,,,,
CCCCCCCC/C=C\CCCCCCCC(=O)NCc1ccc(O)c(OC)c1,1.07 (inactive) and 0.928 (inactive) and 0.945 (inactive),0.981 and 1.03 and 0.614,10500 and 5740 and 9140,9800 and 6180 and 9670,inactive,,,,,,
CCCc1c(OCCCCc2nn[nH]n2)ccc(C(C)=O)c1O,0.952 (inactive) and 0.923 (inactive) and 1.01 (inactive),1 and 1.28 and 1.02,9490 and 5900 and 5660,9970 and 6400 and 5590,,4.57 (inactive),,,,,
CN(C)[C@@H]1C(=O)C(C(N)=O)=C(O)[C@@]2(O)C(=O)C3=C(O)c4c(O)ccc(Cl)c4[C@@H](O)[C@H]3C[C@@H]12,1 (inactive) and 0.852 (inactive) and 0.887 (inactive),0.853 and 1.42 and 3.05,2520 and 7990 and 10000,2520 and 9380 and 11300,inactive,,0.25 (inactive),-1.49,,,
NC/C=C/C(=O)O,1.01 (inactive),1.35,10300,10200,inactive,,,,,,
O=C(O)c1cc(O)c(O)c(O)c1,0.943 (inactive),4.52,11500,12200,,,,,,,
CN(C)CC[C@@H](c1ccc(Cl)cc1)c1ccccn1,1.01 (inactive),1.39,9880,9740,inactive,,,,,,
CN(C)CCOC(=O)COc1ccc(Cl)cc1,1.05 (inactive) and 0.847 (inactive) and 0.935 (inactive),2.3 and 1.11 and 0.787,9260 and 9320 and 8720,8800 and 11000 and 9330,inactive,,-0.229 (inactive) and 0.0507 (inactive),-0.156 and 1.13,,,
O=C(O)CCCCCCCC(=O)O,0.959 (inactive) and 0.941 (inactive),0.966 and 3.31,9890 and 11100,10300 and 11800,inactive,,,,,,
CC(C(=O)O)c1ccc(CC2CCCC2=O)cc1 (configuration not stated),1.07 (inactive) and 1 (inactive),0.862 and 2.11,11000 and 10200,10200,inactive,,,,,,
COc1ccc(-c2cc(C(F)F)nn2-c2ccc(S(N)(=O)=O)cc2)cc1F,0.791 (inactive),2.48,10300,13000,,,,,,,
CCN(CC)CCNC(=O)c1ccc(NC(C)=O)cc1,1.04 (inactive) and 0.905 (inactive),1.99 and 4.44,10300 and 12600,9910 and 14000,inactive,,,,,,
CC(Cc1ccccc1)(NC(=O)CN)c1ccccc1 (configuration not stated),0.999 (inactive) and 0.923 (inactive),2.09 and 0.645,9240 and 8260,9260 and 8950,,,,,,,
CCN(CC)CCNC(=O)c1cc(S(C)(=O)=O)ccc1OC,0.998 (inactive) and 0.882 (inactive) and 0.896 (inactive),1.76 and 0.709 and 3.36,9610 and 9280 and 12200,9630 and 10500 and 13600,inactive,,0.496 (inactive),-0.0746,,,
C[n+]1cc2c3c(ccc2c2ccc4cc5c(cc4c21)OCO5)OCO3,0.823 (inactive) and 1.84 (inactive) and 1.11 (inactive),0.926 and 0.714 and 1.64,552 and 933 and 1830,672 and 507 and 1640,inactive,,,,,,
Cc1cc(O)cc(C)c1Cl,0.933 (inactive),1.14,10100,10800,,,,,,,
C[C@](N)(Cc1ccc(O)cc1)C(=O)O,1.06 (inactive),0.881,10300,9680,inactive,,,,,,
NCC1CCC(C(=O)Oc2ccc(CCC(=O)O)cc2)CC1 (configuration not stated),0.97 (inactive),1.97,9870,10200,,,,,,,
C=CC(N)CCC(=O)O (configuration not stated),0.942 (inactive) and 0.866 (inactive) and 0.941 (inactive),1.9 and 1.11 and 2.08,9530 and 8830 and 11000,10100 and 10200 and 11700,inactive,,-0.0921 (inactive),0.0881,,,
Cc1nc2sccn2c(=O)c1CCN1CCC(=C(c2ccc(F)cc2)c2ccc(F)cc2)CC1,1.04 (inactive) and 0.919 (inactive) and 0.754 (inactive),0.73 and 0.904 and 7.37,8680 and 6720 and 10000,8330 and 7320 and 13300,inactive,,,,,,
C[C@]12CC[C@@H]3c4ccc(O)cc4CC[C@H]3[C@@H]1CCC2=O,0.96 (inactive) and 0.932 (inactive) and 0.881 (inactive),1.22 and 1.44 and 1.06,9000 and 8450 and 7620,9370 and 9060 and 8650,inactive,,0.711 (inactive) and 0.373 (inactive),0.46 and -0.298,2.44,6870,1.13 (inactive)

SMILES,"fold change [1, 6]","fold change [1, 7]","cell count [1, 8]","cell count [1, 9]",outcome [2],fold fluorescence [3],"z-score [4, 10]","z-score [4, 11]",SSMD [5],cell count [5],plate-normalised HSF1 focus index [5]
NCCCC(=O)O,1.09 (inactive),1.86,10000,9160,inactive,,,,,,
Oc1cccc(O)c1,0.918 (inactive),2.54,12000,13100,,,,,,,
CC[C@]12CCCN3CCc4c(n(c5ccccc45)[C@@](O)(C(=O)OC)C1)[C@@H]32,0.85 (inactive),1.33,8280,9750,,,0.291 (inactive),-0.0307,,,
Cc1c(NC(C)C)c(=O)n(-c2ccccc2)n1C,0.876 (inactive),1.14,8020,9170,,,-0.485 (inactive),-0.708,,,
CCc1c(C)[nH]c2c1C(=O)C(CN1CCOCC1)CC2 (configuration not stated),1.14 (inactive) and 0.913 (inactive) and 0.969 (inactive),1.35 and 0.853 and 0.538,11100 and 9250 and 9310,9700 and 10100 and 9610,inactive,,0.0774 (inactive),-0.448,,,
CN(C)CCCN1c2ccccc2Sc2ccccc21,0.997 (inactive) and 0.896 (inactive) and 0.916 (inactive),1.96 and 1.17 and 2.21,7860 and 8360 and 9720,7880 and 9340 and 10600,inactive,,-0.514 (inactive),-0.0726,,,
CC(NCCC(c1ccccc1)c1ccccc1)c1ccccc1 (configuration not stated),0.975 (inactive),1.46,2830,2900,,,-0.775 (inactive),-0.331,,,
O=C(COc1ccc(Cl)cc1)N1CCN(Cc2ccc3c(c2)OCO3)CC1,0.875 (inactive),1.39,8260,9440,,,0.452 (inactive),0.138,,,
CN1Cc2c(N)cccc2C(c2ccccc2)C1 (configuration not stated),1.2 (inactive) and 0.943 (inactive) and 0.87 (inactive),1.05 and 0.932 and 4.35,9850 and 8420 and 10600,8240 and 8920 and 12100,inactive,,0.549 (inactive),0.0395,,,
CN1[C@@H]2CC[C@H]1CC(OC(=O)C(O)c1ccccc1)C2 (some centres not stated),0.916 (inactive),1.3,8240,9000,,,0.652 (inactive),0.375,,,
CCn1cc(C(=O)O)c(=O)c2cc3c(cc21)OCO3,1.06 (inactive) and 0.943 (inactive) and 0.852 (inactive),0.823 and 1.43 and 2.84,10300 and 9150 and 11200,9710 and 9700 and 13200,inactive,,0.663 (inactive),0.252,,,
C[N+]1(CCCCC[N+]2(C)CCCC2)CCCC1,1.07 (inactive) and 0.91 (inactive),0.597 and 1.28,10400 and 8690,9650 and 9550,inactive,,0.607 (inactive),0.539,,,
CCC(Cc1c(I)cc(I)c(N)c1I)C(=O)O (configuration not stated),0.941 (inactive) and 0.781 (inactive),0.773 and 3.75,9300 and 9110,9880 and 11700,,,0.0916 (inactive),-0.459,,,
CCCC(C(=O)OCCN(CC)CC)(c1ccccc1)c1ccccc1,0.769 (inactive) and 0.897 (inactive) and 0.979 (inactive),1.28 and 1.07 and 2.3,4500 and 7370 and 10800,5860 and 8210 and 11000,inactive,,-2.4 (inactive),0.38,,,
Cc1c(O)cccc1C(=O)N[C@@H](CSc1ccccc1)[C@H](O)CN1C[C@H]2CCCC[C@H]2C[C@H]1C(=O)NC(C)(C)C,0.973 (inactive) and 1.07 (inactive),1.56 and 1.1,1740 and 4590,1780 and 4280,inactive,,-0.847 (inactive) and 0.17,0.453 and 2.01,,,
C=CCc1ccccc1OCC(O)CNC(C)C (configuration not stated),0.963 (inactive) and 0.998 (inactive) and 0.909 (inactive),1.1 and 1.18 and 0.556,10100 and 7510 and 7890,10500 and 7520 and 8680,inactive,,-0.407 (inactive) and -0.689 (inactive),-0.409 and 0.651,,,
CC(=O)N[C@@H](CS)C(=O)O,1.05 (inactive) and 0.885 (inactive) and 0.922 (inactive),0.401 and 1.12 and 0.735,10500 and 7510 and 10400,9960 and 8480 and 11200,inactive,,-0.217 (inactive) and 0.201 (inactive),0.862 and -0.824,,,
CC(=O)OC(C)C[N+](C)(C)C (configuration not stated),0.996 (inactive) and 0.9 (inactive) and 0.916 (inactive),1.55 and 1.24 and 1.41,9370 and 9670 and 11300,9400 and 10700 and 12300,inactive,,-0.509 (inactive),0.138,,,
CN1CCC(=C2c3ccccc3Sc3ccccc32)CC1,0.873 (inactive),1.16,7410,8480,,,0.363 (inactive),0.395,,,
Cc1c(Cl)cccc1Nc1ccccc1C(=O)O,0.957 (inactive) and 1.02 (inactive) and 0.935 (inactive),1 and 0.422 and 1.23,9330 and 8170 and 9290,9750 and 8010 and 9940,,,-0.324 (inactive) and 0.232 (inactive) and 0.0953 (inactive),-0.0198 and -0.0599 and -0.617,,,
CCCCCN(CCCCC)C(=O)C(CCC(=O)O)NC(=O)c1ccc(Cl)c(Cl)c1 (configuration not stated),1 (inactive) and 0.871 (inactive) and 0.904 (inactive),0.913 and 1.58 and 1.45,9880 and 9710 and 9580,9840 and 11100 and 10600,inactive,,0.699 (inactive) and -0.377 (inactive),-0.146 and -1.36,,,
